Assay results published in PubChem BioAssay (EPA / NIEHS).
Active and inactive are the calls of the source. The calls were made as follows: active = hit-call score of the fitted dose curve at least 0.9, where 1 is the maximum; inactive = score below 0.9.

Read-out: Tumor necrosis factor receptor 1 (TNFRSF1A), TNFRSF1A (gene 7132)
Assay: LTEA_HepaRG_TNFRSF1A: Life Technologies and Expression Analysis (LTEA) Assay for Tumor necrosis factor receptor 1 (TNFRSF1A) using HepaRG (AID 2283535)
Conditions: mRNA level, 48 h; actives raise or lower the signal
Procedure, shortened: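 Differentiated HepaRG cells in serum-free induction medium, exposed 48 h in duplicate to 8 half-log concentrations up to 100 uM in 0.5% DMSO. TNFRSF1A mRNA by Fluidigm TaqMan qRT-PCR, normalized to ACTB, GAPDH, POLR2A; bidirectional fit.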

SMILES	AC50	outcome
CCN(CC)CCNc1ccc(CNC=O)c2sc3ccc(OC)cc3c(=O)c12	43.5 µM (active)	
N#C[C@@H]1CC(F)(F)CN1C(=O)CNC1CC2CCC(C1)N2c1ncccn1 (stereo partly specified)		inactive
CN(C)C=O		inactive
O=C(OCCOCCOC(=O)c1ccccc1)c1ccccc1		inactive
CCCCCCCCC(=O)O		inactive
CC[C@H](c1ccc(O)cc1)[C@@H](CC)c1ccc(O)cc1	93.4 µM (active)	
CC(C)(C)c1ccc(O)c(C(C)(C)C)c1	50 µM (active)	
O=[N+]([O-])c1ccc(O)cc1		inactive
CCCCOCCO		inactive
OCCC(F)(F)C(F)(F)C(F)(F)C(F)(F)C(F)(F)C(F)(F)F		inactive
CCC(C)(C)C1CCC(O)CC1 (stereo unspecified)		inactive
NC(=O)N1C(=O)C(C(=O)c2cc(Cl)cs2)c2cc(F)c(Cl)cc21 (stereo unspecified)	40.2 µM (active)	
CCCCCCC(=O)O		inactive
ClC1=C(Cl)C(Cl)(Cl)C(Cl)=C1Cl		inactive
COCC(C)OCC(C)O (stereo unspecified)		inactive
C[C@@H]1C[C@H]2[C@@H]3CCC4=CC(=O)C=C[C@]4(C)[C@@]3(F)[C@@H](O)C[C@]2(C)[C@@]1(O)C(=O)COP(=O)(O)O		inactive
CCCCC(CC)COC(=O)CCCCC(=O)OCc1ccccc1 (stereo unspecified)		inactive

SMILES	AC50	outcome
O=C(O)Cc1cc(I)c(Oc2cc(I)c(O)c(I)c2)c(I)c1	55.3 µM (active)	
CCC(=C(c1ccc(O)cc1)c1ccc(OCCN(C)C)cc1)c1ccccc1		inactive
CCc1nn(C2CCCCC2)c2cc(C3(C#N)CCC(C(=O)O)CC3)ccc12 (stereo unspecified)		inactive
CCCCCCCCOC(=O)CCCCCCCCC(=O)OCCCCCCCC		inactive
Oc1cccc(O)c1		inactive
CCc1ccc(CCOc2ccc(CC3SC(=O)NC3=O)cc2)nc1 (stereo unspecified)		inactive
OCCC(F)(F)C(F)(F)C(F)(F)C(F)(F)C(F)(F)C(F)(F)C(F)(F)C(F)(F)F		inactive
O=C(O)c1ccccc1C(c1ccc(O)cc1)c1ccc(O)cc1		inactive
CCCCCCCCCCCCc1ccccc1S(=O)(=O)O		inactive
Cc1oc(-c2ccccc2)nc1CCOc1ccc(C[C@H](Nc2ccccc2C(=O)c2ccccc2)C(=O)O)cc1	26.7 µM (active)	
c1ccc2c(c1)ccc1ccccc12		inactive
CCCCC(CC)COC(=O)CCCCC(=O)OCC(CC)CCCC (stereo unspecified)		inactive
CC(C)CCCCCCOC(=O)CCCCC(=O)OCCCCCCC(C)C		inactive
COc1ccc([N+](=O)[O-])cc1N		inactive
Cc1cc(CCN2CCN(c3nsc4ccccc34)CC2)cc2c1NC(=O)CC2(C)C		inactive
CCCOc1sc(C(=O)N2CCC(c3cc(CN)ccc3F)CC2)c(C)c1Br		inactive

Read-out: Thyroid Hormone Responsive (THRSP), THRSP (gene 7069)
Assay: LTEA_HepaRG_THRSP: Life Technologies and Expression Analysis (LTEA) Assay for Thyroid Hormone Responsive (THRSP) using HepaRG (AID 2283536)
Conditions: mRNA level, 48 h; actives raise or lower the signal
Procedure, shortened: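 Cell model: human HepaRG, approx. 100,000 cells/well, 0.5% DMSO vehicle. Exposure lasts 48 h; phenobarbital 1 mM serves as induction positive control. Gene expression is measured by qRT-PCR against three endogenous control genes.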

SMILES	AC50	outcome
CCN(CC)CCNc1ccc(CNC=O)c2sc3ccc(OC)cc3c(=O)c12	12.8 µM (active)	
N#C[C@@H]1CC(F)(F)CN1C(=O)CNC1CC2CCC(C1)N2c1ncccn1 (stereo partly specified)		inactive
CN(C)C=O		inactive
O=C(OCCOCCOC(=O)c1ccccc1)c1ccccc1		inactive
CCCCCCCCC(=O)O		inactive
CC[C@H](c1ccc(O)cc1)[C@@H](CC)c1ccc(O)cc1		inactive
CC(C)(C)c1ccc(O)c(C(C)(C)C)c1		inactive
O=[N+]([O-])c1ccc(O)cc1		inactive
CCCCOCCO		inactive
OCCC(F)(F)C(F)(F)C(F)(F)C(F)(F)C(F)(F)C(F)(F)F		inactive
CCC(C)(C)C1CCC(O)CC1 (stereo unspecified)		inactive
NC(=O)N1C(=O)C(C(=O)c2cc(Cl)cs2)c2cc(F)c(Cl)cc21 (stereo unspecified)	17.7 µM (active)	
CCCCCCC(=O)O		inactive
ClC1=C(Cl)C(Cl)(Cl)C(Cl)=C1Cl		inactive
COCC(C)OCC(C)O (stereo unspecified)		inactive
C[C@@H]1C[C@H]2[C@@H]3CCC4=CC(=O)C=C[C@]4(C)[C@@]3(F)[C@@H](O)C[C@]2(C)[C@@]1(O)C(=O)COP(=O)(O)O		inactive
CCCCC(CC)COC(=O)CCCCC(=O)OCc1ccccc1 (stereo unspecified)		inactive

SMILES	AC50	outcome
O=C(O)Cc1cc(I)c(Oc2cc(I)c(O)c(I)c2)c(I)c1	56 µM (active)	
CCC(=C(c1ccc(O)cc1)c1ccc(OCCN(C)C)cc1)c1ccccc1		inactive
CCc1nn(C2CCCCC2)c2cc(C3(C#N)CCC(C(=O)O)CC3)ccc12 (stereo unspecified)	79.3 µM (active)	
CCCCCCCCOC(=O)CCCCCCCCC(=O)OCCCCCCCC		inactive
Oc1cccc(O)c1		inactive
CCc1ccc(CCOc2ccc(CC3SC(=O)NC3=O)cc2)nc1 (stereo unspecified)	83.8 µM (active)	
OCCC(F)(F)C(F)(F)C(F)(F)C(F)(F)C(F)(F)C(F)(F)C(F)(F)C(F)(F)F		inactive
O=C(O)c1ccccc1C(c1ccc(O)cc1)c1ccc(O)cc1		inactive
CCCCCCCCCCCCc1ccccc1S(=O)(=O)O	5.53 µM (active)	
Cc1oc(-c2ccccc2)nc1CCOc1ccc(C[C@H](Nc2ccccc2C(=O)c2ccccc2)C(=O)O)cc1	24 µM (active)	
c1ccc2c(c1)ccc1ccccc12		inactive
CCCCC(CC)COC(=O)CCCCC(=O)OCC(CC)CCCC (stereo unspecified)		inactive
CC(C)CCCCCCOC(=O)CCCCC(=O)OCCCCCCC(C)C		inactive
COc1ccc([N+](=O)[O-])cc1N	9.92 µM (active)	
Cc1cc(CCN2CCN(c3nsc4ccccc34)CC2)cc2c1NC(=O)CC2(C)C	82 µM (active)	
CCCOc1sc(C(=O)N2CCC(c3cc(CN)ccc3F)CC2)c(C)c1Br		inactive
